{"source": "PubChem BioAssay (NCATS)", "note": "Inconclusive results are not listed. Unmarked numbers belong to inactive results. Active and inactive are the calls of the source. The call rests on the fitted dose curve; in most records, active means well fitted inhibition curve with a large enough effect; inconclusive means small, poorly fitted or top-dose-only effect; inactive means no such curve, though single readings can be large or run the other way. On the % scale 0 is the no-effect control and ±100 the full control effect; potency means the concentration at half of the fitted maximal effect."}
{"biological_target": "N-terminal Xaa-Pro-Lys N-methyltransferase 1 (Homo sapiens) (UniProt Q9BV86)", "sequence (Q9BV86 whole entry, looked up)": "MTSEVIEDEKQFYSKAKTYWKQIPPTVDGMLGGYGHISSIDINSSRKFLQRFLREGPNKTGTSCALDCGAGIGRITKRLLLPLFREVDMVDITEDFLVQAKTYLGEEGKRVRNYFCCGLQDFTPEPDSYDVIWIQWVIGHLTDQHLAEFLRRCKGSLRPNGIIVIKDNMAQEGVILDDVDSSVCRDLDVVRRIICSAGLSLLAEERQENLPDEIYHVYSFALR", "test": "qHTS Assay for Inhibitors of N-terminal methyltransferase 1 (NTMT1): LOPAC validation of the NTMT1 SAHH-coupled ThioGlo3 Assay (AID 1347143);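 further: SAH from peptide methylation measured as thiol fluorescence via SAHH coupling and ThioGlo3; nearly all actives have a fitted effect of over 70% in size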", "conditions": "recombinant NTMT1, SAHH-coupled ThioGlo3 fluorescence; series mostly up to 114 µM; activity change, negative = inhibition: at the top concentration", "method_in_brief": "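Recombinant human NTMT1 (125nM) was pre-incubated 1 min at room temperature with compounds over a concentration range, then a mix of 100uM SAM, 10uM SAHH and 15uM ThioGlo3 (concentrations in added reagent) was added. ThioGlo3 fluorescence (ex 340/em 450nm) after 30 min was normalized to the initial reading.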", "units": {"activity change, negative = inhibition": "%"}}
{"smiles": "S=C(NC1CCCCC1)N1CCC(c2cnc[nH]2)CC1", "activity change, negative = inhibition": -19.8}
{"smiles": "CCCN(CCC)[C@@H]1CCc2ccc(O)cc2C1", "activity change, negative = inhibition": -16.5}
{"smiles": "NCc1cc(=O)[nH]o1", "activity change, negative = inhibition": -11.8}
{"smiles": "NC1CCc2cc(O)c(O)cc2C1", "note": "(centres undefined)", "Potency": "22.4 µM (active)"}
{"smiles": "c1ccc2sc(C3(N4CCCCC4)CCCCC3)cc2c1", "activity change, negative = inhibition": -15.7}
{"smiles": "CCCN(CCC)C1CCc2ccc(O)cc2C1", "note": "(centres undefined)", "activity change, negative = inhibition": -21.8}
{"smiles": "NC(CP(=O)(O)O)C(=O)O", "note": "(centres undefined)", "activity change, negative = inhibition": -15.7}
{"smiles": "CC(C)Oc1cccnc1N(C)C1CCN(Cc2ccccc2)CC1", "Potency": "56.2 µM (active)"}
{"smiles": "NC(N)=NOCCC(N)C(=O)O", "note": "(centres undefined)", "activity change, negative = inhibition": -16.2}
{"smiles": "NC1CC1c1ccccc1", "note": "(centres undefined)", "activity change, negative = inhibition": -11.9}
{"smiles": "COc1ccc2c(c[n+](C)c3c4cc5c(cc4ccc23)OCO5)c1OC", "Potency": "25.1 µM (active)"}
{"smiles": "O=C(O)CC[N+](=O)[O-]", "activity change, negative = inhibition": -21.5}
{"smiles": "C[C@]12N[C@H](Cc3ccccc31)c1ccccc12", "activity change, negative = inhibition": -16.7}
{"smiles": "CS(=N)(=O)CC[C@H](N)C(=O)O", "note": "(some centres undefined)", "activity change, negative = inhibition": -17.9}
{"smiles": "CC(=O)[C@H]1CCC2C3CC[C@H]4C[C@H](O)CC[C@]4(C)C3CC[C@@]21C", "note": "(some centres undefined)", "activity change, negative = inhibition": -7.45}
{"smiles": "Cn1cnc(CCN)c1", "activity change, negative = inhibition": -20.1}
{"smiles": "COC(=O)[C@@H](N)CCCN=C(N)N[N+](=O)[O-]", "activity change, negative = inhibition": -16.2}
{"smiles": "c1ccc(C2(c3ccccc3)CC2C2=NCCN2)cc1", "note": "(centres undefined)", "activity change, negative = inhibition": -10.1}
{"smiles": "C=CCN1CC[C@]23CCCCC2[C@H]1Cc1ccc(O)cc13", "note": "(some centres undefined)", "activity change, negative = inhibition": -16.9}
{"smiles": "NC(=O)CN1CC(O)CC1=O", "note": "(centres undefined)", "activity change, negative = inhibition": -5.28}
{"smiles": "Clc1cnc(Oc2ccc(Oc3ncc(Cl)cc3Cl)cc2)c(Cl)c1", "activity change, negative = inhibition": -13.5}
{"smiles": "COc1cc(C(O)CN)ccc1O", "note": "(centres undefined)", "activity change, negative = inhibition": -26.4}
{"smiles": "NC(=NCCC[C@H](N)C(=O)O)N[N+](=O)[O-]", "activity change, negative = inhibition": -13.6}
{"smiles": "CC[C@@H]1C(=O)OC[C@@H]1Cc1cncn1C", "Potency": "inactive"}
{"smiles": "O=C1CCCN1CC#CCN1CCCC1", "activity change, negative = inhibition": -17.5}
{"smiles": "O=C(O)[C@@H]1CCN1", "activity change, negative = inhibition": -6.45}
{"smiles": "O=C(O)Cc1cnc[nH]1", "activity change, negative = inhibition": -20.1}
{"smiles": "O=C(Cc1ccc(Cl)c(Cl)c1)N1CCCCC1CN1CCCC1", "note": "(centres undefined)", "activity change, negative = inhibition": -22.7}
{"smiles": "CCCCc1ccc(C(=O)O)nc1", "activity change, negative = inhibition": -10.7}
